The campaign covered roughly 400,000 compounds. About 2,100 (0.53%) were called active. Roughly 14% stayed inconclusive and do not appear here. How the calls were made is not given here. This excerpt belongs to a sample that is enriched for actives.
The compounds below were run against Ataxin-2 (Homo sapiens) (UniProt Q99700) (assay: qHTS for Inhibitors of ATXN expression.).
Type: functional

Sequence of Ataxin-2 (Homo sapiens) (Q99700 whole entry): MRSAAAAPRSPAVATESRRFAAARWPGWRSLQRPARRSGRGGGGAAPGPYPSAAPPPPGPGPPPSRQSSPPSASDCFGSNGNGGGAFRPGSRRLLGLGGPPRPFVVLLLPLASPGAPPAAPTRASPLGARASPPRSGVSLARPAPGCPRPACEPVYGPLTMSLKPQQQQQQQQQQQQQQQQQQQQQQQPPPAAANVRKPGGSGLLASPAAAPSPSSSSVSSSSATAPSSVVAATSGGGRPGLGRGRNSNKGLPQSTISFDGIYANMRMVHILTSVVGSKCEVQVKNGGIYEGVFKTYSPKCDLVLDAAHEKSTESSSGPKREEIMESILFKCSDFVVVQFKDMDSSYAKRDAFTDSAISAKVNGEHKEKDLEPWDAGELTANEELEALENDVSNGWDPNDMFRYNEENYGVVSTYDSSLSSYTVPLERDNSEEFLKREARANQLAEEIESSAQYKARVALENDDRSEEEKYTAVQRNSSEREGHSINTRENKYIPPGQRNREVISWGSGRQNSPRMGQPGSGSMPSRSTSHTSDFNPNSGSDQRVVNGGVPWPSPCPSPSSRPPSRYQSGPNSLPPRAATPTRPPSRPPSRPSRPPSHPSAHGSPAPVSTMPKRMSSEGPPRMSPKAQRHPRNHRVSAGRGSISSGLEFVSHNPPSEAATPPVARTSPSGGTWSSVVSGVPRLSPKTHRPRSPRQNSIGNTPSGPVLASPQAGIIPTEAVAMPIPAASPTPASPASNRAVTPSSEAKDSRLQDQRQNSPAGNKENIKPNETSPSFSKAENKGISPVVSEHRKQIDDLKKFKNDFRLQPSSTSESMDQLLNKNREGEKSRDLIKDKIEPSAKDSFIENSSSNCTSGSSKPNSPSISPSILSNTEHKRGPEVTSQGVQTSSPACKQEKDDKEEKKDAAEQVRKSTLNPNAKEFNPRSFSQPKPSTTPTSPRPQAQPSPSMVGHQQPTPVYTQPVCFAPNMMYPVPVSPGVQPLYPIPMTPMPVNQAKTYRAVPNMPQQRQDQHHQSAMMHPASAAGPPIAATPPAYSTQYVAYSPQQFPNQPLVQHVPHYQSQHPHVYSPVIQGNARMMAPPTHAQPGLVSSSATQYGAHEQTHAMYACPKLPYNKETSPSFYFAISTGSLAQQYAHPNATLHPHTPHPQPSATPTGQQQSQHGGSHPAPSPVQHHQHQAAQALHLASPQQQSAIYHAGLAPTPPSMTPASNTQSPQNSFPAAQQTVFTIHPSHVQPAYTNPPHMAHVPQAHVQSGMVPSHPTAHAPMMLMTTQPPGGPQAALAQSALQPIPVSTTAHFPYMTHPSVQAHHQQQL

Row | Structure (SMILES) | Potency
1 | CCOc1ccc(CCNC(=O)Cn2ncn3nc(-c4ccc(OC)cc4)cc3c2=O)cc1OCC | inactive
2 | CC(=O)Nc1ccc(NC(=O)CCC(=O)Oc2ccc(C)cc2)cc1 | inactive
3 | COc1ccc(CN(C)CC(=O)Nc2ccc(SC(F)F)cc2)cc1OC | inactive
4 | Cc1ccc(N=C(S)NCCc2c[nH]c3ccccc23)c(C)c1 | inactive
5 | CCCCCn1c(N2CCC(Cc3ccccc3)CC2)nc2c1c(=O)[nH]c(=O)n2C | 28.2 µM (active)
6 | CCCCC[C@@H](C)N1C[C@H](COCc2ccccc2)Oc2cc(N3CCC[C@H]3CO)ccc2S1(=O)=O | 10 µM (active)
7 | CCC(C)NC(=O)CN1C(=O)c2cccc3cccc1c23 (configuration not stated) | inactive
8 | Cn1c(SCc2cc(O)nc(C(C)(C)C)n2)nnc1C(F)(F)F | inactive
9 | CN(CC(=O)Nc1ccccc1Cl)C(=O)COC(=O)c1nc(Cl)c(Cl)c(Cl)c1Cl | 28.2 µM (active)
10 | N#Cc1ccc(C(=O)OCC(=O)Nc2cccnc2Cl)cc1 | inactive
11 | O=C(Nc1ccc(F)cc1F)c1cc(Cl)sc1Cl | inactive
12 | Nc1c(C(=O)Nc2ccccc2F)sc2nc(-c3ccco3)ccc12 | inactive
13 | Nn1c(SCC(=O)Nc2c(F)cc(F)cc2Br)nnc1C1CCCCC1 | inactive
14 | Cc1cccc(COC[C@H](CC(C)C)N2CCN(C(=O)c3ccc(C(C)(C)C)cc3)CCC2=O)c1 | 39.8 µM (active)
15 | Nc1cccc2c1C(=O)N(CC(=O)NC13CC4CC(CC(C4)C1)C3)C2=O | inactive
16 | CC1Cc2ccccc2N1C(=O)COC(=O)c1ccc(N(C)C)cc1 (configuration not stated) | inactive
17 | COc1ccc(C2=CSC3=NCCN23)cc1Br | inactive
18 | Cc1nc2nc(C)n(CCN3CCOCC3)c(=O)c2c(-c2cccc([N+](=O)[O-])c2)c1C(=O)CCCCCCCCCCN1CCC(c2ccccc2)(c2ccccc2)CC1 | 13.4 µM (active)
19 | CC(C)[C@H](NS(=O)(=O)c1ccccc1F)C(=O)NC1CCCCC1 | inactive
20 | CCCn1c(/C=C/c2cc[n+](C)cc2)nc2ccccc21 | inactive
21 | Cc1cc(N2CCN(c3ccc(C(F)(F)F)cc3[N+](=O)[O-])CC2)c2ccccc2n1 | inactive
22 | O=C1OCCN1C(=O)[C@H]1[C@H](c2ccc(Cl)cc2)C(c2cccc(Cl)c2)=NN1c1ccccc1 | inactive
23 | CN(C)CCNc1nc2sc3c(c2c(=O)n1CCc1ccccc1)CCCCC3 | 22.4 µM (active)
24 | CCOCCCn1/c(=N/C(C)=O)c(C(=O)OCC)cc2c(=O)n3ccccc3nc21 | inactive
25 | C/C(=N\Nc1cccc(C(F)(F)F)c1)c1ccc(O)cc1 | inactive
26 | CCN(CC(=O)N(CC(C)C)c1c(N)n(CC(C)C)c(=O)[nH]c1=O)Cc1nc(O)c2ccccc2n1 | inactive

Row | Structure (SMILES) | Potency
27 | COc1ccc(OC)c(-c2noc(CSc3nnc(Cc4ccccc4)n3-c3cccc(C)c3)n2)c1 | 22.4 µM (active)
28 | O=C1NC[C@H](CCCCN2C[C@H](Cc3ccccc3)N(CCc3ccccc3)C(=O)C2=O)N(CCC2CCCCC2)C1=O | 20 µM (active)
29 | CN(C)c1ccc2c(O)ccnc2c1 | inactive
30 | COC(=O)C1=CN(CCOC23CC4CC(CC(C4)C2)C3)C=C(C(=O)OC)C1c1ccsc1 | inactive
31 | O=C(CC1CCCCC1)NCc1nc(-c2ccccc2)no1 | inactive
32 | O=C(OCc1ccccc1)N1CCc2ccccc21 | inactive
33 | COc1cc(CCN=Cc2cc(Cl)cc(Cl)c2O)c([N+](=O)[O-])cc1OC | inactive
34 | O=C(Nc1ccc2c(c1)OCCO2)c1cccc2nc3ccccc3nc12 | 35.5 µM (active)
35 | C=CC[C@H](CC(=O)N(CCO)Cc1ccccc1)C(=O)N[C@@H](COC(=O)[C@@H](CC=C)CC(=O)OC(C)(C)C)Cc1c[nH]c2ccccc12 | 25.1 µM (active)
36 | NC(=O)c1nsc(C(=O)N(c2ccccc2)C(C(=O)NCC2CCCO2)c2ccc3ncccc3c2)c1N (configuration not stated) | inactive
37 | Cc1ccc(S(=O)(=O)NCCCCCC(=O)NCCc2ccccc2)cc1 | inactive
38 | COc1ccc(C2CC(c3cccc(F)c3)=NN2c2ccc(S(N)(=O)=O)cc2)cc1 (configuration not stated) | inactive
39 | CCOC(=O)c1cc(-c2ccc3c(c2)OCO3)nc2onc(C)c12 | inactive
40 | CCOC(=O)c1cccc(Nc2nc(C(=O)OCC)nc3ccccc23)c1 | 39.8 µM (active)
41 | Cc1c(-c2ccccc2)c(=O)oc2c(CN3CCOCC3)c(O)ccc12 | inactive
42 | N=c1c(C(=O)NC2CCCCC2)cc2c(=O)n3ccccc3nc2n1CC1CCCO1 (configuration not stated) | inactive
43 | O=C(N/N=C/c1ccsc1)C1CC1 | inactive
44 | CN1C(=O)c2ccccc2N(C)C1c1ccccc1Cl (configuration not stated) | inactive
45 | O=C(O)CSCC(=O)NCc1csc2ccc(Cl)cc12 | inactive
46 | CCN(CC)C(=O)CSC(Nc1cccc(F)c1)=C(C#N)C#N | inactive
47 | O=C(Cc1ccc(Cl)cc1)Nc1ccc(-c2nnc(-c3ccco3)o2)cc1 | 39.8 µM (active)
48 | Cc1cccc(NC(=O)c2c(C)nn(-c3ccccc3)c2Cl)c1 | inactive
49 | Cc1ccccc1NC(=O)CN1C(=O)S/C(=C\c2ccc(-c3cc(C(=O)O)ccc3C)o2)C1=O | inactive
50 | CCCn1c(=N)n(CC(=O)c2ccc([N+](=O)[O-])cc2)c2ccccc21 | inactive
51 | O=C(NCC1Cc2cccc(-c3cccnc3)c2O1)c1ccc2cc[nH]c2c1 (configuration not stated) | inactive
52 | CC(C)Oc1ccc(C(=O)/C=C2/C(=O)Nc3ccccc32)cc1 | 39.8 µM (active)

Row | Structure (SMILES) | Potency
53 | CSCCC(NC(=O)COc1ccccc1)C(=O)N(C)Cc1c(F)cccc1Cl (configuration not stated) | inactive
54 | COc1ccc2[nH]cc(/C=C/C(=O)c3ccccc3)c2c1 | inactive
55 | O=C(Oc1ccc(Cl)c2cccnc12)c1cccnc1 | inactive
56 | COc1cc(Cl)cc(/C=N\NC(=O)c2ccc3c(c2)OCO3)c1O | inactive
57 | CCOc1cc(Br)c(C(C)NC(=O)c2cccnc2)cc1OCC (configuration not stated) | inactive
58 | O=[N+]([O-])c1ccc(-c2ccc(/C=N/Nc3nc(N4CCCCC4)nc(N4CCCCC4)n3)o2)cc1 | inactive
59 | Cc1ccc2cccc(NS(=O)(=O)c3ccccc3)c2n1 | inactive
60 | CCOc1cc(CNCCc2ccc(S(N)(=O)=O)cc2)ccc1OCC(=O)NC(C)(C)C | 39.8 µM (active)
61 | Cc1c(-c2ccccc2)c(=O)oc2c(CN3CCN(C)CC3)c(O)ccc12 | inactive
62 | CC(C)(C)c1cc(NC(=O)COC(=O)c2ccccc2)n(-c2ccccc2)n1 | inactive
63 | CCc1nnc(NC(=O)c2sc3nc4c(cc3c2N)CCCCCC4)s1 | inactive
64 | CCCNC(=O)c1ccc(SCC(=O)N(CC)CC)c([N+](=O)[O-])c1 | inactive
65 | COc1ccccc1C1C2=C(CC(C)(C)CC2=O)N(CC(=O)O)C2=C1C(=O)CC(C)(C)C2 | inactive
66 | Cc1ccc2oc(C(=O)NCC(c3ccc(Cl)cc3)N3CCOCC3)c(C)c2c1 (configuration not stated) | 39.8 µM (active)
67 | CC(C)c1ccc2c(c1)CCC1C(C)(CN)CCCC21C (configuration not stated) | 39.8 µM (active)
68 | Nc1c(C(=O)Nc2ccccc2Br)sc2nc(-c3cccs3)ccc12 | inactive
69 | Cc1nnc(SC(=O)N2c3ccccc3Sc3ccccc32)s1 | 25.1 µM (active)
70 | Cn1c(-c2cc3ccc(OC(=O)C(C)(C)C)cc3oc2=O)nc2ccccc21 | inactive
71 | O=C1c2ccc(Cl)cc2S(=O)(=O)c2cccc(C(=O)N3CCC(Cc4ccccc4)CC3)c21 | 31.6 µM (active)
72 | Cc1c2ccccc2nc2ccccc12 | inactive
73 | CC(C)N1CCN(Cc2ccc(C#CCCO)cc2)CC1CCO (configuration not stated) | inactive
74 | CCCn1c(O)nnc1SCC(=O)N(C1CCCCC1)C1CCS(=O)(=O)C1 (configuration not stated) | inactive
75 | Cc1ccccc1C1(CC(=O)N2CCCC2c2nccs2)CC(=O)N(C2CCCC2)C1=O (configuration not stated) | inactive
76 | CC(Sc1nc(-c2ccc(F)cc2)cs1)C(=O)N1c2ccccc2CC1C (configuration not stated) | inactive
77 | O=C/C(=C\Nc1ccc(S(=O)(=O)CCO)cc1)c1nc2cc(Cl)ccc2o1 | inactive
78 | O=c1c(O)c(-c2cccs2)oc2ccc(Cl)cc12 | inactive

Row | Structure (SMILES) | Potency
79 | CCCCc1c(-c2ccccc2)ncn1CCc1ccccc1OC | 35.5 µM (active)
80 | CCO/C(O)=C(/Sc1nc(-c2ccccc2)cc(-c2ccccc2)c1C#N)C(C)=O | inactive
81 | Cc1cc(N/N=C/c2ccc([N+](=O)[O-])o2)nc2ccccc12 | inactive
82 | Cc1cc(-c2nnc3n2N=C(c2ccccc2)CS3)[nH]n1 | inactive
83 | CN(C)c1ccc(N=Nc2ccc(S(=O)(=O)O)cc2)c2ccccc12 | 25.1 µM (active)
84 | COc1ccc(-c2cc(C(=O)Nc3ccc(C(N)=O)cc3)c3ccccc3n2)cc1OC | inactive
85 | Cc1nccn1CCN(C)Cc1cn(Cc2ccccc2)nc1-c1ccc2c(c1)OCO2 | inactive
86 | COc1ccc(-n2cc(C(=O)c3ccccc3O)cn2)cc1 | inactive
87 | CCCCNc1c(N)n(CC(C)C)c(=O)[nH]c1=O | inactive
88 | Cn1c(=S)n(C)c2ccccc21 | inactive
89 | COC(=O)c1nc2ccc(N3CCOCC3)cc2c(C)c1C(=O)OC | inactive
90 | COc1cccc(/C=C2\SC(=S)N(CCCC(=O)N3CCCCC3CCO)C2=O)c1 (configuration not stated) | 39.8 µM (active)
91 | Cc1ccc2sc(N(CCCN(C)C)C(=O)c3ccc(S(=O)(=O)N(C)Cc4ccccc4)cc3)nc2c1C | 31.6 µM (active)
92 | O=C(Oc1c(CN2CCOCC2)cc(Cl)c2cccnc12)c1ccccc1F | inactive
93 | CCC(C)(C)c1ccc(OCCCC[n+]2cccc(C)c2C)c(C(C)(C)CC)c1 | 31.6 µM (active)
94 | O=[N+]([O-])c1ccc(NN=C(Oc2ccccc2)c2ccc([N+](=O)[O-])cc2)cc1 | inactive
95 | CCCc1cc(C(=O)Cc2nc3ccccc3s2)c(O)cc1O | inactive
96 | Cc1ccc2nc3nc(NCC4CCCO4)c(C(=O)NC4CCCC4)cc3c(=O)n2c1 (configuration not stated) | inactive
97 | CC(=O)c1c(C)[nH]c(C(=O)COC(=O)COc2ccccc2F)c1C | inactive
98 | COc1cccc(-c2cnc3c(NC=O)cc(-c4ccc(N(C)C)cc4)cn23)c1 | inactive
99 | O=C(OCC(=O)N1CCC(Cc2ccccc2)CC1)c1ccccc1F | inactive
100 | O=C(Nc1ccc(S(=O)(=O)Nc2nccs2)cc1)c1nn(-c2ccccc2)ccc1=O | inactive
101 | CC(=O)n1cc(N(C(=O)CCl)c2ccccc2)c2ccccc21 | 22.4 µM (active)
102 | CCCCNC(=O)C(C)N(CCN(C)C)C(=O)CCCN1C(=O)NC(c2ccc(Cl)cc2)C(C(=O)OCc2ccccc2)=C1C (configuration not stated) | 25.1 µM (active)

From ChEMBL document CHEMBL1201862, “PubChem BioAssay data set” (2004)
